# Measurements published in PubChem BioAssay (NCI).
# About 83,000 compounds went through this panel and 20% of them were active in at least one assay; those are over-represented in the sample as a whole.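 Cell lines were cultured in 96-well plates, exposed to a single compound concentration, and assessed for percent growth 48 hours later.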 A number with no mark means an inactive call. Calls of active or inactive are those of the source. How the source made its calls: active means growth percent below 10; inactive means the rest.
# Tests used:
# Test in all cases: NCI-60 one-dose screen, 48 h (100 = growth as untreated, 0 = no growth, -100 = all killed)
# NCI-H23 lung = conditions: 10 µM unless noted
# NCI-H226 lung = conditions: 10 µM unless noted
# NCI-H322M lung = conditions: 10 µM unless noted
# HOP-62 NSCLC = conditions: 10 µM unless noted
# NCI-H460 lung = conditions: 10 µM unless noted
# HOP-92 NSCLC = conditions: 10 µM
# NCI-H522 lung = conditions: 10 µM unless noted
# 786-0 renal = conditions: 10 µM unless noted
# COLO 205 colon = conditions: 10 µM unless noted
# DU-145 prostate = conditions: 10 µM unless noted
# K-562 leukemia = conditions: 10 µM unless noted
# MALME-3M melanoma = conditions: 10 µM unless noted
# MDA-MB-231 breast = conditions: 10 µM unless noted
# SF-268 CNS = conditions: 10 µM unless noted
# SF-295 CNS = conditions: 10 µM unless noted
# SF-539 CNS = conditions: 10 µM unless noted
# UACC-257 melanoma = conditions: 10 µM unless noted
# A549/ATCC NSCLC = conditions: 10 µM unless noted
# RXF 393 renal = conditions: 10 µM unless noted
# M14 melanoma = conditions: 10 µM unless noted
SMILES,growth (NCI-H23 lung),growth (NCI-H226 lung),growth (NCI-H322M lung),growth (HOP-62 NSCLC),growth (NCI-H460 lung),growth (HOP-92 NSCLC),growth (NCI-H522 lung),growth (786-0 renal),growth (COLO 205 colon),growth (DU-145 prostate),growth (K-562 leukemia),growth (MALME-3M melanoma),growth (MDA-MB-231 breast),growth (SF-268 CNS),growth (SF-295 CNS),growth (SF-539 CNS),growth (UACC-257 melanoma),growth (A549/ATCC NSCLC),growth (RXF 393 renal),growth (M14 melanoma)
C=C(C=O)[C@@H]1CC[C@]2(C)[C@H](C(=O)C=C3[C@H]4C[C@](C)(C(=O)OC)CC[C@]4(C)CC[C@]32C)[C@@]1(C)CCC#N,4.93% (active),-53.6% (active),109%,41.2%,32.4%,-35.2% (active),52.5%,13.6%,86.4%,6.32% (active),5.75% (active),-49.8% (active),-19% (active),32%,28.4%,-29.1% (active),-13.6% (active),,,
O=C(Nc1ccc(N=Cc2c(O)[nH]c3ccccc23)cc1)Nc1nccs1,37.8%,30%,52.8%,37.3%,16.8%,49.8%,,52.9%,25.7%,40.5%,17.3%,46.9%,47.9%,77.2%,70.6%,33.6%,71.6%,56.6%,-20.5% (active),
Cc1ccc2c(c1)Oc1nc(N)c(C#N)c(N)c1C2Sc1ccc(F)cc1 (centres undefined),-88.2% (active),-50.6% (active),-98.7% (active),-86.3% (active),-50.4% (active),-93.6% (active),-58.1% (active),-97.3% (active),-49.7% (active),-98.9% (active),-13.6% (active),-91.9% (active),-92.5% (active),-81.6% (active),-96.9% (active),-99% (active),-94.4% (active),-82.2% (active),,
CCCCCc1ccc(S(=O)(=O)Nc2cc(-c3csc(NC(=O)CN4CCN(C)CC4)n3)ccc2N2CCN(C)CC2)cc1,45.1%,71.8%,6.19% (active),42.5%,-56% (active),49.9%,-39.5% (active),-50.9% (active),-51.2% (active),15.9%,1.1% (active),-91.4% (active),-52.7% (active),-33.5% (active),-63.9% (active),-86.2% (active),-58.4% (active),,,
c1ccc(C(c2nc3ncncc3[nH]2)N2CSc3nc4ccccc4n3C2)cc1 (centres undefined),107%,98.7%,106%,96.6%,107%,91.5%,98.2%,101%,110%,110%,96.5%,81.1%,98.9%,98.1%,101%,95.3%,104%,,,
O=C1CCC(N2C(=O)c3ccc(NS(=O)(=O)c4ccccc4OC(F)(F)F)cc3C2=O)C(=O)N1 (centres undefined),107%,44.7%,46.1%,6.09% (active),115%,-2.41% (active),69.3%,47.6%,20.5%,108%,65.8%,7.28% (active),6.46% (active),43.2%,56.9%,79.7%,107%,,,
C=C(C)[C@@H]1CC[C@]2(COC)CC[C@]3(C)[C@H](CC[C@@H]4[C@@]5(C)CCCNC(C)(C)[C@@H]5CC[C@]43C)[C@@H]12,59.6%,74.1%,82.6%,71.1%,-30% (active),74.9%,,31.4%,-49.2% (active),57.9%,-47.7% (active),-4.67% (active),62.8%,78.9%,58.3%,51.7%,13.3%,39%,-4.43% (active),-39.4% (active)
COc1cc2c(cc1OC)C(Sc1ccc(F)cc1)c1c(nc(N)c(C#N)c1N)O2 (centres undefined),-83.1% (active),-29.4% (active),-74.8% (active),10.5%,-60.7% (active),-29.4% (active),-37.7% (active),-72.3% (active),-45.3% (active),-93.3% (active),8.27% (active),-75.1% (active),-79% (active),-38.3% (active),-74.8% (active),-90.6% (active),-25% (active),-30% (active),,
COc1ccc([C@@H]2c3[nH]c4ccccc4c3C[C@H]3C(=O)N(C4CCN(CC5CCCCC5)CC4)CC(=O)N23)c(OC)c1,93.3%,74.1%,90.3%,72.9%,82.5%,51.3%,85.2%,70.5%,51.2%,80.8%,22%,95.7%,75.5%,67.2%,98.6%,78.6%,84.8%,,28.7%,
COc1cc(/C=C2\C(=O)Nc3ccccc32)ccc1OCc1ccc(Cl)cc1,93.3%,96.6%,99.7%,101%,41.1%,112%,95.8%,106%,116%,98.7%,98.5%,95.5%,99%,98.6%,103%,98%,125%,,,
CCCCCc1ccc(S(=O)(=O)Nc2cccc(-c3csc(NCCN4CCN(C)CC4)n3)c2)cc1,84%,96.7%,82.9%,89.4%,-9.25% (active),71.2%,90.2%,60.3%,22.2%,74.3%,0.356% (active),-36.7% (active),64.3%,80.9%,107%,76.4%,38.1%,,,
Cn1ccnc1C(=O)/C=C/c1ccc(CNC(=O)c2c(F)c(F)c(F)c(F)c2F)cc1,52.5%,69.5%,81%,66.5%,7.14% (active),117%,32.1%,28%,102%,17.7%,21.1%,97%,30.3%,29.4%,90.4%,2.82% (active),77%,70.4%,,
C=CCn1c(SCC(=O)Nc2ccc(C(=O)/C=C/c3ccc(Cl)cc3)cc2)nnc1-c1c[nH]c2ccccc12,77.8%,68%,88%,88.8%,95.1%,79.9%,73.4%,106%,107%,90.6%,50.7%,83%,81.5%,64%,46%,75.8%,99.6%,64.8%,,
CCc1ccc(SC2c3ccc(N(CC)CC)cc3Oc3nc(N)c(C#N)c(N)c32)cc1 (centres undefined),-85.1% (active),-84.1% (active),-76.6% (active),3.17% (active),-58.3% (active),-44.1% (active),-38.4% (active),-89.2% (active),-52.8% (active),-86.3% (active),1.74% (active),-40.8% (active),-83.8% (active),-24.3% (active),-76.2% (active),-94.1% (active),6.57% (active),-0.807% (active),,
O=C(Nc1ccc2c(ccn2Cc2ccccn2)c1)c1cnccn1,97%,88.3%,106%,72.7%,105%,91.4%,,87.6%,120%,95.6%,107%,106%,86.7%,84.1%,97.5%,96.4%,102%,86.1%,47.8%,106%
CC1(C)CC[C@]23CC[C@]4(C)[C@H](CC[C@@H]5[C@@]6(C)CCCN(CO)C(C)(C)[C@@H]6CC[C@]54C)[C@H]2[C@H]1OC3,86.4%,94.8%,71.9%,98.9%,1.75% (active),77.5%,94.9%,83.8%,0.57% (active),50.7%,2.86% (active),101%,65.9%,97.5%,112%,84.6%,110%,76.8%,,
